The panel holds about 79,000 compounds, 15% with a hit somewhere; the sample as a whole holds those more often. Unmarked numbers belong to inactive results. Activity calls are given as the source filed them. Cut-off read from the data, not from the text of the source: active = growth inhibition above about 70%; inactive = the rest.
How the values were obtained:
[1] = NCI Yeast Anticancer Drug Screen. Data for the rad52 strain (AID 147);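 note: 0% = growth of vehicle-treated control cultures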; details: S. cerevisiae rad52 mutant growth inhibition, hits give high values
Procedure, shortened: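 Genetically altered yeast (DNA damage repair defect) treated with compound; inhibition calculated relative to vehicle.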

[2] = NCI Yeast Anticancer Drug Screen. Data for the wt1 strain (AID 149);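 note: 0% = growth of vehicle-treated wt1 cultures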; details: S. cerevisiae wt1 strain (SPY 50644) growth inhibition, hits give high values
Procedure, shortened: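 Vehicle-normalised growth inhibition; strain wt1; compound exposure.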

[3] = NCI Yeast Anticancer Drug Screen. Data for the rad50EPP+ strain (AID 151);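 note: 0% = growth of vehicle-treated control cultures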; details: S. cerevisiae rad50 mutant strain, hits give high values
Procedure, shortened: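 Strain rad50EPP+; compound exposure; % growth inhibition vs vehicle.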

[4] = NCI Yeast Anticancer Drug Screen. Data for the mgt1 strain (AID 153); details: S. cerevisiae mgt1 mutant growth inhibition, hits give high values
Procedure, shortened: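 Read-out: yeast growth inhibition vs vehicle control. Strain mgt1, drawn from a panel altered in DNA damage repair or cell cycle control.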

[5] = NCI Yeast Anticancer Drug Screen. Data for the rad50 strain (AID 155);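 note: 0% = growth of vehicle-only cultures of the same strain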; details: S. cerevisiae rad50 strain growth inhibition, hits give high values
Procedure, shortened: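 A DNA repair-deficient yeast mutant serves as the test organism; compound-induced growth inhibition is calculated against vehicle-treated cells.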

[6] = NCI Yeast Anticancer Drug Screen. Data for the mec2-1 strain (AID 157); details: S. cerevisiae mec2-1 strain, hits give high values
Procedure, shortened: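 Cells of the genetically defined mec2-1 yeast strain are incubated with test compound. Inhibition of growth is calculated against vehicle-treated controls.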

[7] = NCI Yeast Anticancer Drug Screen. Data for the rad14 strain (AID 159);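 note: 0% = growth of vehicle-treated control cultures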; details: S. cerevisiae rad14 strain growth inhibition, hits give high values
Procedure, shortened: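 Vehicle-treated cultures served as the baseline for growth inhibition of a DNA repair-mutant yeast strain exposed to each compound.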

[8] = NCI Yeast Anticancer Drug Screen. Data for the sgs1 mgt1 strain (AID 161);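 note: 0% = growth of cultures given vehicle only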; details: S. cerevisiae sgs1 mgt1 strain, hits give high values
Procedure, shortened: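 Read-out: growth inhibition vs vehicle controls. Cells: mutant yeast strain deficient in DNA damage repair.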

[9] = NCI Yeast Anticancer Drug Screen. Data for the cln2 rad14 strain (AID 165);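 note: 0% = growth equal to vehicle treated cultures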; details: S. cerevisiae cln2 rad14 strain, hits give high values
Procedure, shortened: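 The screen exposed genetically defined yeast (cln2 rad14) to test compounds and scored growth inhibition relative to vehicle-treated controls.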

[10] = NCI Yeast Anticancer Drug Screen. Data for the bub3 strain (AID 167); details: S. cerevisiae bub3 mutant strain, hits give high values
Procedure, shortened: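 Inhibition values come from growth of compound-treated mutant yeast normalised to vehicle-treated controls.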

[11] = NCI Yeast Anticancer Drug Screen. Data for the wt2 strain (AID 169);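 note: 0% = growth of vehicle-treated yeast cultures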; details: S. cerevisiae wt2 strain growth inhibition, hits give high values
Procedure, shortened: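 Steps: yeast strain treated with compound; growth recorded; inhibition calculated relative to cultures given vehicle alone.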

[12] = NCI Yeast Anticancer Drug Screen. Data for the mlh1 strain (AID 171);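 note: 0% = growth of vehicle-treated control cultures of the same strain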; details: S. cerevisiae mlh1 strain growth inhibition, hits give high values
Procedure, shortened: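 Yeast screen: mutant strain plus compound, growth scored against vehicle control wells.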

[13] = NCI Yeast Anticancer Drug Screen. Data for the sgs1 strain (AID 173);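 note: 0% = growth of vehicle-only control cultures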; details: S. cerevisiae sgs1 mutant, hits give high values
Procedure, shortened: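 Inhibition of yeast growth served as the measure. The mutant strain was treated with each compound, and growth was normalised to cultures receiving vehicle alone.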

[14] = NCI Yeast Anticancer Drug Screen. Data for the mlh1 rad18 strain (AID 175); details: S. cerevisiae mlh1 rad18 strain growth inhibition, hits give high values
Procedure, shortened: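 Compound-treated yeast growth, normalised to vehicle controls. Strain bears defined DNA repair mutations.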

[15] = NCI Yeast Anticancer Drug Screen. Data for the rad18 strain (AID 177); details: S. cerevisiae rad18 mutant growth inhibition, hits give high values
Procedure, shortened: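 Inhibition values reflect reduced yeast growth compared with vehicle-treated controls, using a strain engineered with a DNA damage repair defect.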

[16] = NCI Yeast Anticancer Drug Screen. Data for the CLN2oe strain (AID 163);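 note: 0% = growth of vehicle-only control cultures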; details: S. cerevisiae CLN2oe strain, hits give high values
Procedure, shortened: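 Strain altered in cell-cycle control, incubated with compound; growth compared to solvent-treated controls.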

[17] = at 5.0 µM (retest, dose inferred, filed as 0.5)
[18] = at 50.0 µM (retest, dose inferred, filed as 5.0)

SMILES: Cn1cnc(N)c1C(=N)[Se]
- growth inhibition ([1]; at 1.2 µM): 7%
- growth inhibition ([1]; at 3.7 µM): 26%
- growth inhibition ([1]; at 11.0 µM): 70% (active)
- growth inhibition ([1]; at 33.0 µM): 95% (active)
- growth inhibition ([1]; at 100.0 µM): 95% (active)
- growth inhibition ([2]; at 1.2 µM): -1%
- growth inhibition ([2]; at 3.7 µM): 3%
- growth inhibition ([2]; at 11.0 µM): 10%
- growth inhibition ([2]; at 33.0 µM): 47%
- growth inhibition ([2]; at 100.0 µM): 80% (active)
- growth inhibition ([3]; at 1.2 µM): 66%
- growth inhibition ([3]; at 3.7 µM): 90% (active)
- growth inhibition ([3]; at 11.0 µM): 98% (active)
- growth inhibition ([3]; at 33.0 µM): 98% (active)
- growth inhibition ([3]; at 100.0 µM): 95% (active)
- growth inhibition ([4]; at 1.2 µM): 1%
- growth inhibition ([4]; at 3.7 µM): -1%
- growth inhibition ([4]; at 11.0 µM): 4%
- growth inhibition ([4]; at 33.0 µM): 44%
- growth inhibition ([4]; at 100.0 µM): 57%
- growth inhibition ([5]; at 1.2 µM): 27%
- growth inhibition ([5]; at 3.7 µM): 59%
- growth inhibition [5, 17]: -44%
- growth inhibition ([5]; at 11.0 µM): 93% (active)
- growth inhibition ([5]; at 33.0 µM): 95% (active)
- growth inhibition [5, 18]: 89% (active)
- growth inhibition ([5]; at 50.0 µM): 96.5% (active)
- growth inhibition ([5]; at 100.0 µM): 93% (active)
- growth inhibition ([6]; at 1.2 µM): -2%
- growth inhibition ([6]; at 3.7 µM): 0%
- growth inhibition [6, 17]: -46%
- growth inhibition ([6]; at 11.0 µM): 48%
- growth inhibition ([6]; at 33.0 µM): 93% (active)
- growth inhibition [6, 18]: 50%
- growth inhibition ([6]; at 50.0 µM): 86.5% (active)
- growth inhibition ([6]; at 100.0 µM): 93% (active)
- growth inhibition ([7]; at 1.2 µM): 9%
- growth inhibition ([7]; at 3.7 µM): 15%
- growth inhibition ([7]; at 11.0 µM): 46%
- growth inhibition ([7]; at 33.0 µM): 91% (active)
- growth inhibition ([7]; at 100.0 µM): 94% (active)
- growth inhibition [8, 17]: -61%
- growth inhibition [8, 18]: -32%
- growth inhibition ([8]; at 50.0 µM): 13.3%
- growth inhibition [9, 17]: -60%
- growth inhibition [9, 18]: -40%
- growth inhibition ([9]; at 50.0 µM): -53.6%
- growth inhibition ([10]; at 1.2 µM): 4%
- growth inhibition ([10]; at 3.7 µM): 15%
- growth inhibition [10, 17]: -67%
- growth inhibition ([10]; at 11.0 µM): 80% (active)
- growth inhibition ([10]; at 33.0 µM): 97% (active)
- growth inhibition [10, 18]: 64%
- growth inhibition ([10]; at 50.0 µM): 78.2% (active)
- growth inhibition ([10]; at 100.0 µM): 94% (active)
- growth inhibition ([11]; at 1.2 µM): 10%
- growth inhibition ([11]; at 3.7 µM): 25%
- growth inhibition ([11]; at 11.0 µM): 59%
- growth inhibition ([11]; at 33.0 µM): 77% (active)
- growth inhibition ([11]; at 100.0 µM): 87% (active)
- growth inhibition ([12]; at 1.2 µM): 2%
- growth inhibition ([12]; at 3.7 µM): -3%
- growth inhibition ([12]; at 11.0 µM): 28%
- growth inhibition ([12]; at 33.0 µM): 60%
- growth inhibition ([12]; at 100.0 µM): 89% (active)
- growth inhibition ([13]; at 1.2 µM): 2%
- growth inhibition ([13]; at 3.7 µM): -1%
- growth inhibition ([13]; at 11.0 µM): 40%
- growth inhibition ([13]; at 33.0 µM): 84% (active)
- growth inhibition ([13]; at 100.0 µM): 92% (active)
- growth inhibition [14, 17]: -126%
- growth inhibition [14, 18]: 84% (active)
- growth inhibition ([14]; at 50.0 µM): 80.5% (active)
- growth inhibition ([15]; at 1.2 µM): -9%
- growth inhibition ([15]; at 3.7 µM): 7%
- growth inhibition ([15]; at 11.0 µM): 58%
- growth inhibition ([15]; at 33.0 µM): 80% (active)
- growth inhibition ([15]; at 100.0 µM): 91% (active)

SMILES: CC1CCCN(CCc2ccccc2)CC1 (stereo unspecified)
- growth inhibition ([1]; at 1.2 µM): 1%
- growth inhibition ([1]; at 3.7 µM): 4%
- growth inhibition ([1]; at 11.0 µM): 11%
- growth inhibition ([1]; at 33.0 µM): 16%
- growth inhibition ([1]; at 100.0 µM): 26%
- growth inhibition ([2]; at 1.2 µM): 2%
- growth inhibition ([2]; at 3.7 µM): 8%
- growth inhibition ([2]; at 11.0 µM): 8%
- growth inhibition ([2]; at 33.0 µM): 7%
- growth inhibition ([2]; at 100.0 µM): 5%
- growth inhibition ([3]; at 1.2 µM): 2%
- growth inhibition ([3]; at 3.7 µM): 3%
- growth inhibition ([3]; at 11.0 µM): 4%
- growth inhibition ([3]; at 33.0 µM): 4%
- growth inhibition ([3]; at 100.0 µM): 5%
- growth inhibition ([5]; at 1.2 µM): 1%
- growth inhibition ([5]; at 3.7 µM): 6%
- growth inhibition [5, 17]: -8%
- growth inhibition ([5]; at 11.0 µM): 10%
- growth inhibition ([5]; at 33.0 µM): 13%
- growth inhibition [5, 18]: 66%
- growth inhibition ([5]; at 50.0 µM): 17.4%
- growth inhibition ([5]; at 100.0 µM): 14%
- growth inhibition ([6]; at 1.2 µM): 0%
- growth inhibition ([6]; at 3.7 µM): 8%
- growth inhibition [6, 17]: -13%
- growth inhibition ([6]; at 11.0 µM): 12%
- growth inhibition ([6]; at 33.0 µM): 15%
- growth inhibition [6, 18]: 11%
- growth inhibition ([6]; at 50.0 µM): 20.9%
- growth inhibition ([6]; at 100.0 µM): 22%
- growth inhibition ([7]; at 1.2 µM): 2%
- growth inhibition ([7]; at 3.7 µM): 14%
- growth inhibition ([7]; at 11.0 µM): 29%
- growth inhibition ([7]; at 33.0 µM): 33%
- growth inhibition ([7]; at 100.0 µM): 31%
- growth inhibition [8, 17]: 13%
- growth inhibition [8, 18]: 76% (active)
- growth inhibition ([8]; at 50.0 µM): 28.8%
- growth inhibition ([16]; at 1.2 µM): -5%
- growth inhibition ([16]; at 3.7 µM): -8%
- growth inhibition ([16]; at 11.0 µM): 18%
- growth inhibition ([16]; at 33.0 µM): 30%
- growth inhibition ([16]; at 100.0 µM): 43%
- growth inhibition [9, 17]: 5%
- growth inhibition [9, 18]: 37%
- growth inhibition ([9]; at 50.0 µM): 58.6%
- growth inhibition ([10]; at 1.2 µM): -3%
- growth inhibition ([10]; at 3.7 µM): 0%
- growth inhibition [10, 17]: 2%
- growth inhibition ([10]; at 11.0 µM): 9%
- growth inhibition ([10]; at 33.0 µM): 21%
- growth inhibition [10, 18]: 83% (active)
- growth inhibition ([10]; at 50.0 µM): 46.6%
- growth inhibition ([10]; at 100.0 µM): 25%
- growth inhibition ([11]; at 1.2 µM): 2%
- growth inhibition ([11]; at 3.7 µM): 4%
- growth inhibition ([11]; at 11.0 µM): 6%
- growth inhibition ([11]; at 33.0 µM): 8%
- growth inhibition ([11]; at 100.0 µM): 10%
- growth inhibition ([12]; at 1.2 µM): 1%
- growth inhibition ([12]; at 3.7 µM): 4%
- growth inhibition ([12]; at 11.0 µM): 10%
- growth inhibition ([12]; at 33.0 µM): 15%
- growth inhibition ([12]; at 100.0 µM): 14%
- growth inhibition ([13]; at 1.2 µM): 0%
- growth inhibition ([13]; at 3.7 µM): 7%
- growth inhibition ([13]; at 11.0 µM): 16%
- growth inhibition ([13]; at 33.0 µM): 23%
- growth inhibition ([13]; at 100.0 µM): 21%
- growth inhibition [14, 17]: 19%
- growth inhibition [14, 18]: 78% (active)
- growth inhibition ([14]; at 50.0 µM): 34.9%
- growth inhibition ([15]; at 1.2 µM): 3%
- growth inhibition ([15]; at 3.7 µM): 7%
- growth inhibition ([15]; at 11.0 µM): 15%
- growth inhibition ([15]; at 33.0 µM): 12%
- growth inhibition ([15]; at 100.0 µM): 16%

Reference: PubChem BioAssay (NCI)
